# Only some compounds are listed: those with a hit (about 2.3% of all), similar ones and a draw of the others.
# pPAFAH FP inh = inhibitors of human plasma PAF acetylhydrolase (pPAFAH); recombinant pPAFAH, FP-rhodamine probe fluorescence polarization; inhibition, % at 3.39 µM; 1.5% of 330,000 active;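 active = inhibition above the mean inhibition across the screen plus 3 SD, cut at about 25% in these data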;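 note: inhibitors block binding of the rhodamine activity-based probe so polarization drops; 0% = enzyme with DMSO and 100% = wells lacking pPAFAH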
# Fam108B counter = blocks mouse Fam108B hydrolase in RBBP9 counter-screen | inhibition, % at 9.51 µM | 0.33% of 300,000 active | recombinant Fam108B, FP-Rh probe fluorescence polarization;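 active = inhibition above the screen mean inhibition plus 3 SD, computed separately per campaign, cut at about 18% in these data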;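 note: inhibitors lower polarization as less probe binds the enzyme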
# PME-1 primary = blocks human protein phosphatase methylesterase 1; recombinant PME-1, FP-Rh probe fluorescence polarization; 0.53% of 320,000 active; inhibition, % at 5.9 µM; Q9Y570;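 active = inhibition above the campaign mean of all compounds plus 3 SD, cut at about 26% in these data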;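 note: competitive labeling of PME-1 active site by serine hydrolase directed probe; 0% = PME-1 with DMSO and 100% = wells lacking PME-1 enzyme; inhibitors block probe labeling so polarization falls and inhibition rises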
# Target sequence (Q9Y570 whole entry, looked up): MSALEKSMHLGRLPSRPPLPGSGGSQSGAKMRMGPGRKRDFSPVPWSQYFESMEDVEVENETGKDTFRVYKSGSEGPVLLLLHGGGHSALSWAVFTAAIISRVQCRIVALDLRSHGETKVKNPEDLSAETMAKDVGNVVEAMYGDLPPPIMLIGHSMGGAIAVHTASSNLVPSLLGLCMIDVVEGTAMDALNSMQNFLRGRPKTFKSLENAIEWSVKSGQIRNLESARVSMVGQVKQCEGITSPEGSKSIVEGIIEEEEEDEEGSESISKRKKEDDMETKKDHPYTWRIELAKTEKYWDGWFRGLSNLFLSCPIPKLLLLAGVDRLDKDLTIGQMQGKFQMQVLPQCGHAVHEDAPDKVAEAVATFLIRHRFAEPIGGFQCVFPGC
# PAD4 FP inh = PAD4 (human) enzyme inhibition; Q9UM07; recombinant PAD4, RCA probe fluorescence polarization; inhibition, % at 6.36 µM; 0.41% of 330,000 active;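 active = percent inhibition above a cutoff equal to the mean of all tested compounds plus 3 SD, cut at about 15% in these data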;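 note: 0% = PAD4 with RCA probe and DMSO and 100% = probe without PAD4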
# GSTO1 inh = GSTO1 inhibition, counter-screen for RBBP9 inhibitors; AID 1974; inhibition, % at 5.96 µM; recombinant GSTO1, activity-based probe fluorescence polarization; 1.1% of 300,000 active; P78417;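 active = inhibition above the campaign mean inhibition plus 3 SD, cut at about 35% in these data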;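 note: 0% = GSTO1-1 with DMSO and 100% = wells lacking GSTO1-1 enzyme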
# pPAFAH FP conf = confirmation of human plasma PAF acetylhydrolase (pPAFAH) inhibitors | shares compounds with pPAFAH FP inh | recombinant pPAFAH, FP-Rh probe fluorescence polarization | inhibition, % at 3.39 µM | 72% of 2,300 active | AID 463230;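 active = mean inhibition of the triplicate above the hit cutoff set for the earlier primary screen, cut at about 25% in these data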;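 note: 0% = enzyme with DMSO and 100% = wells lacking pPAFAH enzyme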
# * marks the source's active call; other numbers are inactive results; x = not tested or not shown; ! = a repeat was not active.
SMILES,pPAFAH FP inh,Fam108B counter,PME-1 primary,PAD4 FP inh,GSTO1 inh,pPAFAH FP conf
CC(=O)c1cccc(NC(=O)CSc2ccc(-c3ccco3)nn2)c1,2,1,2,-1,10,x
CC1=C(C(=O)OCc2ccccc2)C(c2ccc(-c3ccccc3)cc2)NC(=O)N1CCCCCC(=O)O (stereo unspecified),46*,-4,12,1,0,41*
Cc1ccc(NS(=O)(=O)c2csc(C(N)=O)c2)c(C)c1,36*,1,1,1,11,19
N#CC1=C(N)N2C(=C(C#N)C1c1cccc(Br)c1)Nc1ccccc12 (stereo unspecified),6,3,7,3,-7,x
O=[N+]([O-])c1ccccc1S(=O)(=O)N1CCN(c2ccccc2)CC1,1,2,9,-1,-1,x
COC(=O)COc1ccc(C2Nc3c(Cl)ccc(C(=O)O)c3C3C=CCC32)cc1 (stereo unspecified),36*,4,-5,-1,22,11
CC(=O)OCCCNc1cc(SCc2ccco2)c2nonc2c1[N+](=O)[O-],39*,11,-1,-2,27,3
COc1cc(C(=O)Oc2c(CN3CCOCC3)cc(Cl)c3cccnc23)cc(OC)c1OC,40*,2,1,-8,9,5
COc1ccc(-c2nc(CN3CCCCC3c3nccn3C)c(C)o2)c(C)c1C (stereo unspecified),7,4,-4,-5,-3,x
CC(c1ccccc1)N1CC(C(=O)N2CCCC(C(N)=O)C2)CC1=O (stereo unspecified),-2,x,-5,-1,x,x
Cc1cc(S(=O)(=O)N2CCCC2)ccc1OCC(=O)Nc1ccc(C(N)=O)cc1,50*,x,8,0,x,4
CC1=CC(C)(C)Nc2ccc(OC(=O)C(Cc3ccccc3)N3C(=O)c4ccccc4C3=O)cc21 (stereo unspecified),-2,7,2,-4,-1,x
COc1ccc(-n2cc(-c3ccccc3)c3c(NCCCN4CCOCC4)ncnc32)cc1,35*,0,0,3,0,18
Cc1ccc(/C(O)=C2/C(=O)C(=O)N(CC(=O)O)C2c2ccc([N+](=O)[O-])cc2)cc1 (stereo unspecified),37*,-5,5,-2,1,5
CCOC(=O)c1cc(C#N)c(SCC(N)=O)[nH]c1=O,51*,2,-2,-4,36*,1
COc1ccc(CC(=O)OCC(=O)NC2CCCC(C)C2C)cc1 (stereo unspecified),25,x,x,0,x,x
O=C1C=C(O)c2c(O)cc(O)c(O)c2C1=O,85*,16,10,-13,73*,52*
CC(=O)c1ccccc1NC(=O)c1cc(S(=O)(=O)N2CCOCC2)ccc1N1CCCC1,1,x,-2,5,x,x
Cc1ccc(N=C2NC(=O)/C(=C/C=C/c3ccco3)S2)cc1,68*,5,15,-18,9,33*
CC(OC(=O)c1ccc(Cl)cc1)C(=O)NCc1ccc2c(c1)OCO2 (stereo unspecified),54*,x,3,0,x,2
O=C(Oc1ccc(-c2ccccc2)cc1)N1CCOCC1,94*,2,3,-2,4,98*
CCOc1ccc(NS(=O)(=O)c2ccc(C(=O)NCC(c3ccc(OC)cc3)N3CCOCC3)cc2)cc1 (stereo unspecified),50*,-2,3,-3,5,59*
Cc1cc(-c2ccccc2)nc(SCC(=O)N2CCCC2)n1,1,4,-3,0,5,x
O=C(/C=C/c1ccc(O)c(O)c1)c1ccc(S(=O)(=O)N2CCCCCC2)cc1,50*,3,-1,-1,2,89*
CC1(C)CCC/C(=C\c2ccccc2)C1=O,46*,5,-2,-4,-2,8
SMILES,pPAFAH FP inh,Fam108B counter,PME-1 primary,PAD4 FP inh,GSTO1 inh,pPAFAH FP conf
CC(NCC(=O)NC(=O)NC1CCCC1)c1ccc(Cl)cc1Cl (stereo unspecified),58*,2,9,5,-1,3
COc1ccc(NC(=O)COC(=O)C2CCN(S(=O)(=O)c3ccccc3)CC2)cc1Cl,11,1,-2,1,-7,x
COc1ccc(N2CCN(C(=O)CNC(=O)c3cccc(Br)c3)CC2)cc1,9,0,5,1,-1,x
COc1ccc(OCC(=O)Nc2ccc(N3CCCCC3)cc2)cc1,3,6,4,-5,-4,x
CSc1ccc(C2NC(=O)c3ccccc3N2)cc1 (stereo unspecified),0,-1,6,-2,-3,x
COc1ccccc1NC(=O)CSc1sc2c(O)cc(=O)[nH]c2c1C#N,39*,10,-16,-8,18,12
O=C(O)c1cc(Cl)c2c(c1)[C@@H]1C=CC[C@@H]1[C@H](c1ccc(S(=O)(=O)N3CCOCC3)cc1)N2,46*,1,0,5,24,20
O=C(CSc1nnc(SCc2cccc3ccccc23)s1)N=Nc1c(O)[nH]c2ccccc12,6,-8,9,-4,-3,x
O=S(=O)(Nc1nc(-c2sccc2Cl)cs1)c1cc(Cl)ccc1Cl,47*,29*,13,-9,40*,51*
CN(Cc1cccnc1)C(=O)Cc1ccc(NS(=O)(=O)c2cccc(C(F)(F)F)c2)cc1,3,2,0,-14,18,x
O=c1cc(-c2ccccc2)oc2cc(O)c(O)c(O)c12,56*,x,x,-8,x,69*
CCc1ccc2c(c1)C(O)(CC(=O)c1cccs1)C(=O)N2 (stereo unspecified),-13,-4,4,-2,8,x
OC1(c2ccc(Cl)cc2)CCN(Cc2cn[nH]c2-c2ccc(F)cc2)CC1,58*,0,3,1,1,0
Cc1cc(C(=O)CN2C(=O)NC3(CCCc4sccc43)C2=O)c(C)n1-c1ccc(Cl)cc1 (stereo unspecified),40*,1,-5,-2,5,42*
O=C(O)C1Nc2c(O)cc(Cl)c([N+](=O)[O-])c2C2C=CCC12 (stereo unspecified),90*,79*,11,-4,57*,39*
COc1cc(C(=O)NCCC(=O)NC2CCCCC2)cc(OC)c1OC,47*,0,0,-1,-1,3
O=C(CSc1ccc(Br)cc1)Nc1ccccc1N1CCOCC1,1,4,9,-2,-6,x
CCN(CC)C(=O)CSc1nc2cc3c(cc2c(=O)n1Cc1ccc2c(c1)OCO2)OCO3,-4,3,1,0,5,x
O=C(O)CN1C(=O)/C(=C\c2cc(Br)ccc2OCc2ccc(F)cc2)SC1=S,51*,-1,7,-4,-9,63*
Cc1nc(N)sc1-c1csc(Nc2ccccc2)n1,14,8,2,-13,3,x
COc1ccccc1NC(=O)Cn1c(CN2CCCCC2)nc2ccccc2c1=O,1,1,-2,2,0,x
O=C(c1cccs1)N1CCC(c2nc3c(nnn3Cc3c(Cl)cccc3Cl)c(=O)[nH]2)CC1,8,0,9,2,-4,x

# Compound activity as filed in PubChem.
